# According to PubChem BioAssay (NCATS):
# Inconclusive results are not listed. A call without a number means that no potency is given here. Calls of active or inactive are those of the source. Calls follow the shape of the dose curve; as a rule, active = well fitted curve in the direction sought with a large enough effect; inconclusive = small, poorly fitted or top-dose-only effect, or another doubt; inactive = no such curve, though single readings can be large; an effect the other way counts as inactive or inconclusive.
# Legend:
# [1] = qHTS of pediatric cancer cell lines to identify multiple opportunities for drug repurposing: Primary screen for SK-N-MC cells (AID 1347093); also: potency is read from the fitted curve at half-maximal effect
# How it was run: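 Metabolically active cells were quantified by ATP-dependent luminescence (CellTiter-Glo, 15 min at room temperature) following 48 h treatment. Cells had been plated at 500-1,000 per well and settled for 5 h beforehand.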
# [2] = qHTS of pediatric cancer cell lines to identify multiple opportunities for drug repurposing: Primary screen for BT-37 cells (AID 1347094); also: potency is read from the fitted curve at half-maximal effect
# How it was run: (§1)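 Plated cells (500-1,000 per well, growth media) were allowed to settle for 5 hours, treated with compound dilutions for 48 hours, then lysed with CellTiter-Glo for 15 min at room temperature before luminescence reading.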
# [3] = qHTS of pediatric cancer cell lines to identify multiple opportunities for drug repurposing: Primary screen for NB-EBc1 cells (AID 1347095); also: potency is read from the fitted curve at half-maximal effect
# How it was run: as §1
# [4] = qHTS of pediatric cancer cell lines to identify multiple opportunities for drug repurposing: Primary screen for U-2 OS cells (AID 1347096); also: nearly all actives have a fitted effect of over 50% in size; also: potency is read from the fitted curve at half-maximal effect
# How it was run: (§2)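 Cells (500-1,000/well) in growth media were settled 5 h at 37 degrees C, then given compounds for 48 h. Viability was read as CellTiter-Glo luminescence. Primary runs used MIPE at 11 points (0.78 nM-46 µM) and NPC at 8 points (0.59 nM-46 µM); follow-ups used 11 points.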
# [5] = qHTS of pediatric cancer cell lines to identify multiple opportunities for drug repurposing: Primary screen for Saos-2 cells (AID 1347097); also: nearly all actives have a fitted effect of over 40% in size; also: potency is read from the fitted curve at half-maximal effect
# How it was run: as §1
# [6] = qHTS of pediatric cancer cell lines to identify multiple opportunities for drug repurposing: Primary screen for SK-N-SH cells (AID 1347098); also: nearly all actives have a fitted effect of over 65% in size; also: potency is read from the fitted curve at half-maximal effect
# How it was run: (§3)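 Cells (500-1,000/well) rested 5 h, then received compounds for 48 h; metabolically active cells were measured by CellTiter-Glo luminescence. Final concentrations spanned up to 46 µM (MIPE, 11-point) or 0.59 nM-46 µM (NPC, 8-point) in primary screens, 11-point in follow-ups.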
# [7] = qHTS of pediatric cancer cell lines to identify multiple opportunities for drug repurposing: Primary screen for NB1643 cells (AID 1347099); also: nearly all actives have a fitted effect of over 50% in size; also: potency is read from the fitted curve at half-maximal effect
# How it was run: as §1
# [8] = qHTS of pediatric cancer cell lines to identify multiple opportunities for drug repurposing: Primary screen for LAN-5 cells (AID 1347100); also: potency is read from the fitted curve at half-maximal effect
# How it was run: as §2
# [9] = qHTS of pediatric cancer cell lines to identify multiple opportunities for drug repurposing: Primary screen for BT-12 cells (AID 1347101); also: nearly all actives have a fitted effect of over 25% in size; also: potency is read from the fitted curve at half-maximal effect
# How it was run: as §3
# [10] = qHTS of pediatric cancer cell lines to identify multiple opportunities for drug repurposing: Primary screen for Rh18 cells (AID 1347102); also: nearly all actives have a fitted effect of over 65% in size
# How it was run: as §2
SMILES,Potency [1],Potency [2],Potency [3],Potency [4],Potency [5],Potency [6],Potency [7],Potency [8],Potency [9],Potency [10]
O=C(O)C(Cl)Cl,inactive,inactive,inactive,inactive,inactive,inactive,inactive,inactive,inactive,inactive
CC(C)(C)NC[C@H](O)c1ccc(O)cc1Cl,inactive,inactive,inactive,inactive,inactive,inactive,inactive,inactive,inactive,inactive
CCC(=O)O[C@@H]1C=C2CCC3C(CCC4(C)C3CC[C@@H]4OC(=O)CC)C2CC1 (stereo partly drawn),inactive,inactive,inactive,inactive,inactive,inactive,inactive,inactive,inactive,inactive
NC1CC1c1ccccc1 (stereo not drawn),inactive,inactive,inactive,inactive,inactive,inactive,inactive,inactive,inactive,inactive
C=CCON=C(C[C@H]1O[C@@H]2O[C@]3(C)CC[C@@H]4[C@H](C)CC[C@@H]([C@H]1C)[C@@]24OO3)[C@H]1O[C@@H]2O[C@]3(C)CC[C@H]4[C@H](C)CC[C@@H]([C@@H]1C)[C@@]24OO3,332 nM (active),432 nM (active),372 nM (active),inactive,inactive,inactive,833 nM (active),469 nM (active),344 nM (active),
CCOC(=O)c1cncn1[C@H](C)c1ccccc1,inactive,inactive,inactive,inactive,inactive,inactive,inactive,inactive,inactive,
COc1cccc2c1[C@]13CCN(CC4CC4)[C@H](C2)[C@]1(OC)CCC(=O)C3,inactive,inactive,inactive,inactive,inactive,inactive,inactive,inactive,inactive,
O=C(O)COc1ccccc1,inactive,inactive,inactive,inactive,inactive,inactive,inactive,inactive,,
CC(O)CN1CCN(CC(=O)[O-])CCN(CC(=O)[O-])CCN(CC(=O)[O-])CC1.[Gd+3] (stereo not drawn),inactive,inactive,inactive,inactive,inactive,inactive,inactive,inactive,inactive,
CCC(=O)OC1CCC2C3CCC4=CC(=O)CC[C@@]4(C)C3CC[C@]12C (stereo partly drawn),9350 nM (active),inactive,inactive,inactive,inactive,inactive,inactive,inactive,inactive,
Cc1c(N)nc([C@H](CC(N)=O)NC[C@@H](N)C(N)=O)nc1C(=O)N[C@H](C(=O)N[C@@H](C)[C@H](O)[C@@H](C)C(=O)N[C@@H](C(=O)NCCc1nc(-c2nc(C(=O)NCCC[S+](C)C)cs2)cs1)[C@@H](C)O)C(O[C@H]1O[C@H](CO)[C@H](O)[C@@H](O)[C@@H]1O[C@H]1O[C@H](CO)[C@@H](O)[C@H](OC(N)=O)[C@H]1O)c1cnc[nH]1 (stereo partly drawn),833 nM (active),1370 nM (active),1320 nM (active),inactive,1660 nM (active),inactive,1660 nM (active),526 nM (active),,
C[C@@H]1O[C@@H](O[C@@H]2C=C3CC[C@@H]4[C@@H](CC[C@]5(C)[C@H](c6ccc(=O)oc6)CC[C@@]45O)[C@@]3(C)CC2)[C@H](O)[C@H](O)[C@H]1O,8.3 nM (active),9.7 nM (active),41.8 nM (active),23.5 nM (active),52.6 nM (active),96.1 nM (active),83.3 nM (active),14.8 nM (active),19.3 nM (active),
C[C@@]12OC(=O)[C@]1([C@@H](O)[C@@H]1C=CCCC1)NC(=O)[C@H]2CCCl,8.3 nM (active),96.8 nM (active),10.5 nM (active),235 nM (active),37.2 nM (active),171 nM (active),74.3 nM (active),52.6 nM (active),137 nM (active),
COCCOCCO,inactive,inactive,inactive,inactive,inactive,inactive,inactive,inactive,inactive,inactive
C1CCC(NC2CCCCC2)CC1,inactive,inactive,inactive,inactive,inactive,inactive,inactive,inactive,inactive,inactive
CCCCOC(=O)c1ccccc1C(=O)OCc1ccccc1,inactive,inactive,inactive,inactive,inactive,inactive,inactive,inactive,inactive,inactive
C[C@]12COC(=O)C[C@@H]1CC[C@@H]1[C@H]2CC[C@@]2(C)[C@H]1CC[C@]2(C)O,inactive,inactive,inactive,inactive,inactive,inactive,inactive,inactive,inactive,inactive
CCN(CC)C(=O)c1ccc(C2=CC3(CCNCC3)Oc3cccc(O)c32)cc1,inactive,inactive,inactive,inactive,inactive,inactive,,inactive,inactive,inactive
